Test results published in the supplement of paper PMC6555819.

What was measured:
Assay in all cases: PBM binding z-score (relative to random genomic background probes); higher = stronger binding; sequences stand for … in GC…GCGATTGACAGCGTAGAATGAAGG
[1] = system: FXR:RXRa (NR concentration 270 nM, RXRa partner concentration 90 nM)
How it was run: (§1)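 Antibodies against each partner of ligand-free nuclear receptor dimers (one per run) detected binding on custom Agilent 4×180K protein-binding microarrays after 1 h incubation. The double-stranded probes had 34-nt variable regions carrying direct-repeat seeds, single-nucleotide variants, half-site ablations and random human genomic background sequences. Binding z-scores, from regression-normalized fluorescence, use the random background probes as reference.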

[2] = system: LXRa:RXRa (NR concentration 270 nM, RXRa partner concentration 90 nM)
How it was run: as §1

[3] = system: LXRa homodimer (NR concentration 270 nM)
How it was run: as §1

[4] = system: LXRb:RXRa (NR concentration 270 nM, RXRa partner concentration 90 nM)
How it was run: as §1

[5] = system: LXRb homodimer (NR concentration 270 nM)
How it was run: as §1

[6] = system: PPARa:RXRa (NR concentration 270 nM, RXRa partner concentration 90 nM)
How it was run: as §1

[7] = system: PPARg:RXRa (NR concentration 180 nM, RXRa partner concentration 90 nM)
How it was run: as §1

[8] = system: PPARg:RXRa 270nM:90nM, anti-RXR (NR concentration 270 nM, RXRa partner concentration 90 nM)
How it was run: as §1

[9] = system: PPARg:RXRa 30nM:10nM, anti-RXR (NR concentration 30 nM, RXRa partner concentration 10 nM)
How it was run: as §1

[10] = system: PPARg:RXRa 90nM:30nM, anti-RXR (NR concentration 90 nM, RXRa partner concentration 30 nM)
How it was run: as §1

Sequence	PBM binding z-score [1]	PBM binding z-score [2]	PBM binding z-score [3]	PBM binding z-score [4]	PBM binding z-score [5]	PBM binding z-score [6]	PBM binding z-score [7]	PBM binding z-score [8]	PBM binding z-score [9]	PBM binding z-score [10]
TAACCAAGGTGAAGGTCGTTGATCCCTCTGTAGA	2.07	2.07	0.0328	1.66	-0.394	2.58	3.03	3.53	2.15	4.01
GCTGCTAGGACAGGTTGGTCAGCTAACGGGTACG	-0.662	-0.909	-0.343	-0.926	-0.654	-0.661	0.0442	-0.697	-1.16	-0.722
TCAGATAGGTAAACAGGTGAAAGTCCGTAAGTTA	0.678	0.827	0.121	0.939	-0.225	2.07	1.3	2.9	4.02	3.81
CCGAGTAGGTTACGGGGCATTCAGGCAACGGTGA	0.382	0.612	-0.693	0.593	-0.641	2.14	2.87	3.66	1.1	2.95
CCTACTGGGCCACGAAATGTCATTGATTCAGTGA	-0.161	-0.0585	-0.34	-0.341	-0.393	0.653	1.58	1.24	-0.144	0.475
CCTACTTGGTCAAGGTCACACACGCTATAGGTAC	4.25	4.24	2.32	4.05	1.7	4.33	3.75	3.87	1.38	2.72
TCATATAGGTAAATGCTAGGTGGAAGTCCGATCT	0.532	0.496	0.0241	0.66	-0.216	0.983	0.493	2.41	3.84	2.88
TTGCCTAGGTCATGGGCCAGTATACCACGCGAAC	4.71	3.43	0.623	2.49	-0.439	4.25	3.7	3.59	0.614	2.48
TAGCCTAGGTCAGACCGGGCCAGTATACGCTATA	2.15	1.09	-0.437	0.609	-0.719	1.61	0.828	0.617	-0.277	0.23
TCTTTTAGATCAGCAGGTTAAGAAAGCTGGCCAA	0.304	0.549	-0.247	0.44	0.139	0.889	-0.5	1.65	3.33	2.36
CCTAGTTCGTCAGGAGGTCACACACCGGATATGA	3.66	4.1	2.37	3.64	1.22	4.28	2.29	3.03	1.04	2.19
GATACAGGGCCAAGGCCAGAGTACGCGTATTGAT	-0.68	-0.832	-0.782	-1	-1.09	-0.662	0.814	0.25	-0.269	-0.247
TCCTATAGGTAAATGCTAGGTGAAAGTCCGATCT	0.02	0.489	-0.157	0.379	-0.293	1.16	0.318	1.7	2.99	2.19
CCTTACGGCTCACTGACAGGTTATAGCATTTGGA	0.367	0.347	0.304	0.294	-0.0562	0.311	0.426	-0.0307	0.448	0.0518
CATACAGGGCCAGCTAGGCCAGAGTAGGGACGGC	-0.56	-0.822	-0.918	-1.15	-0.413	-0.817	0.311	-0.829	-0.392	-1
TCCCGGAGGACACGAAAGGTCAGAGCTCGACATC	3.13	3.95	2.89	2.93	-0.374	3.45	1.51	2.59	2.05	2.49
CCTACTCGGCCAAGGTCATTGATCAGTCAAAGCA	3.57	3.69	2.12	3.18	0.93	3.52	1.32	2.35	0.335	1.69
GATACAGGGTCAAGGCCAGAGAACGCGTATTGAT	6.78	4.32	0.0774	3.59	-0.239	5.57	5.91	5.64	2.25	4.54
AGAATGAGGTTATCAAAGATCAGGGAAACGCTTG	1.6	5.08	-0.032	2.44	-0.277	3.13	1.78	1.69	0.863	1.53
AGAATGAGGTTATTAAGATCAGGCAATTGCGGTC	1.46	1.36	0.308	1.11	-0.00931	2.58	1.42	1.73	0.485	1.18
TTACCAAGGTGCAAGGTCGTTGATGCACGCCTTG	0.786	1.16	0.129	0.668	-0.474	2.06	2.28	3.87	1.91	3.42
TAGAGTAGGTTAGGGGCATTCAGAATGGCGTCGA	0.854	0.929	0.289	1.66	2.45	2.24	2.29	3.01	1.48	2.6
CCTACTGGGCCATCAAGTCATTGATATCAACGTT	-0.198	-0.233	-0.0812	0.373	-0.319	1.02	0.723	1.67	0.283	0.805
TCTTGTAGATCAATGGTTAAGAAAGCCGAAGCCT	0.494	0.359	-0.126	-0.0354	-0.123	0.608	0.23	2.48	3.07	2.99
